Compounds with a hit are over-represented: about 12% of the library has one in this group of screens.
BAZ2B inh: inhibitors of human BAZ2B bromodomain. 360,000 compounds, 4.4% hits. Potency, µM (doses to about 114 µM), usual class: inhibitors. AlphaScreen BAZ2B-H3K14Ac peptide displacement; also: nearly all actives have a fitted effect of over 60% in size
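AlphaScreen displacement of biotin-H3(5-23)K14Ac peptide (50 nM final) from BAZ2B (50 nM final) in PBS pH 7.4, 0.01% Tween-20; complex preformed 30 min RT, then compounds (top 110 uM) 30 min RT, beads 20 min dark.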
L3MBTL1 inh: L3MBTL1 (human) inhibition; Potency, µM (titrated, usually from 57.1 µM), hits mostly inhibitors; AlphaScreen L3MBTL1–H3K9me1 peptide binding; 230,000 compounds, 0.66% hits; Q9Y468; also: nearly all actives have a fitted effect of over 60% in size
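L3MBTL1 (50 nM) pre-complexed 30 min with biotinylated H3(1-15)K9me1 peptide (75 nM), then compounds added for 30 min at room temperature; AlphaScreen streptavidin donor/nickel chelate acceptor beads (10 ug/mL final) read after 30 min dark incubation.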
Sfp PPTase inh: Sfp phosphopantetheinyl transferase inhibition; Q9F4F7; Biochemical Sfp PPTase activity, qHTS; Potency, µM, most hits filed as inhibitors; 310,000 compounds, 3.5% hits; AID 1490;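 also: the enzyme is Sfp with the accession as filed and its product quenches rhodamine fluorescence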
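After 15 min at room temperature with compound, 15 nM Sfp received 5 uM rhodamine-CoA plus 12.5 uM BHQ-2-ybbR (50 mM Hepes pH 7.6, 10 mM MgCl2). Rate came from the fluorescence difference over 30 min, ex 525/em 598 nm.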
JMJD2A Tudor inh: inhibitors of human JMJD2A Tudor domain | O75164 | 390,000 compounds, 4.4% hits | AlphaScreen JMJD2A-Tudor / H3K4me3 peptide binding | Potency, µM (titrated, usually from 114 µM), most hits filed as inhibitors; also: nearly all actives have a fitted effect of over 50% in size
HP1b binding inh: blocks HP1-beta chromodomain binding to methylated histone tails; Potency, µM (top dose mostly 114 µM), actives largely listed as inhibitors; 390,000 compounds, 0.56% hits; AlphaScreen HP1-beta / biotin-H3K9me3 peptide binding; also: nearly all actives have a fitted effect of over 70% in size
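AlphaScreen: HP1-beta (50 nM) preformed 30 min with biotin-H3(1-18)K9me3 peptide (50 nM) in PBS pH 7.4, 0.01% Tween-20. Compound added for 30 min at RT, then streptavidin donor/nickel chelate acceptor beads (10 ug/mL) for 30 min.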
G9a block: blocks human histone lysine methyltransferase G9a | Potency, µM (series often up to 102 µM), hits mostly inhibitors | 350,000 compounds, 8.8% hits | G9a H3K9 monomethylation, AlphaScreen, 2 h; also: nearly all actives have a fitted effect of over 75% in size
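G9a (20 nM) was preincubated 15 min with compound, then reacted 2 h at room temperature with 500 nM biotin-H3K9 peptide and 20 µM SAM. Monomethyl-H3K9 detected by AlphaScreen using anti-H3K9me1 antibody.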
12-hLO 8HQ R1: confirmation of human 12-lipoxygenase inhibitors, 8HQ series round 1. purified 12-hLO, cuvette UV 234 nm product formation. Potency, µM, hits mostly inhibitors. 35 compounds, 60% hits. shares compounds with BAZ2B inh;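 active = compounds that slowed 12-hLO product formation enough to yield a measured IC50 potency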
Target sequence (P18054 whole entry, looked up): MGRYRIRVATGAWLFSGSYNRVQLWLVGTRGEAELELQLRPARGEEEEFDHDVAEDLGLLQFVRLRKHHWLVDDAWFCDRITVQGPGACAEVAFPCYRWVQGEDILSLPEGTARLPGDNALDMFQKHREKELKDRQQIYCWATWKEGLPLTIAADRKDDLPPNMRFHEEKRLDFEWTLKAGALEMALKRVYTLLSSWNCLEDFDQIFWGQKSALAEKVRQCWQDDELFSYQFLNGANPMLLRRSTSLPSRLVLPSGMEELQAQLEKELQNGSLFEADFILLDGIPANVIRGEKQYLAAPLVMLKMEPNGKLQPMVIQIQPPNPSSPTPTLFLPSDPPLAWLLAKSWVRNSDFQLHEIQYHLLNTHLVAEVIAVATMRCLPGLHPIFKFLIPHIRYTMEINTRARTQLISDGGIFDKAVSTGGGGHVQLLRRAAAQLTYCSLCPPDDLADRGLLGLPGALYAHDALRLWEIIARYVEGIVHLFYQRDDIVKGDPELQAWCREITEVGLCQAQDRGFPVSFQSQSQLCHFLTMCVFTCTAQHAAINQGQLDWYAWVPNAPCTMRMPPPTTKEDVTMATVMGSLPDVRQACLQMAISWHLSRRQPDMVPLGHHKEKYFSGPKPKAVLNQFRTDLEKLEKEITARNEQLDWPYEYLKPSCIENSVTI
JMJD2E inh-1: JMJD2E demethylase inhibition by 8HQ compounds | 130 compounds, 89% hits | AID 493212 | JMJD2E demethylase, FDH-coupled NADH fluorescence | Potency, µM (doses to about 57 µM), usual class: inhibitors | shares compounds with BAZ2B inh
ME-1 prolif: inhibitors of ME-1 leukemia cell proliferation, CBFb-RUNX1 project. shares compounds with BAZ2B inh. ME-1 cell proliferation, ATP luminescence, 48 h. Potency, µM (highest dose often 56.1 µM), usual class: inhibitors. 140 compounds, 20% hits. AID 504370
JMJD2E inh-2: JMJD2E (human) demethylase inhibition, confirmation | shares compounds with JMJD2A Tudor inh | Recombinant JMJD2E, FDH-coupled NADH fluorescence (FDH is formaldehyde dehydrogenase) | Potency, µM (titrated, usually from 56.8 µM), hits mostly inhibitors | 140 compounds, 93% hits | AID 2677
FDH inh: FDH (Pseudomonas putida) inhibition counter-screen. shares compounds with JMJD2A Tudor inh. FDH enzyme assay, NADH fluorescence kinetic. Potency, µM (highest dose often 56.7 µM), hits mostly inhibitors. 140 compounds, 10% hits
JMJD2E MALDI inh: blocks demethylation by human JMJD2E in a MALDI-TOF-MS assay; shares compounds with JMJD2A Tudor inh; recombinant JMJD2E demethylation, MALDI-TOF-MS; Potency, µM, actives largely listed as inhibitors; 45 compounds, 90% hits; AID 2688;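 active = compounds whose IC50 for blocking JMJD2E demethylation is below 100 µM; inconclusive = dose dependent effect but IC50 above 100 µM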
A number is an active result; - = inactive; ? = inconclusive; . = no result given; [ ] = remark or other dose. Unless noted, calls follow the shape of the dose curve; as a rule, active = well fitted curve in the direction sought with a large enough effect; inconclusive = small, poorly fitted or top-dose-only effect, or another doubt; inactive = no such curve, though single readings can be large; an effect the other way counts as inactive or inconclusive.

SMILES	BAZ2B inh	L3MBTL1 inh	Sfp PPTase inh	JMJD2A Tudor inh	HP1b binding inh	G9a block	JMJD2E inh-1	JMJD2E inh-2	FDH inh	others
O=C(OCC#CCSc1nnc(-c2cccc3ccccc23)o1)c1ccccc1	.	.	.	-	.	.	.	.	.
CC(=O)NC(c1ccco1)c1cc(Cl)c2cccnc2c1O (stereo not drawn)	31.6µM	-	.	.	.	-[12.7 µM]	32.4µM	.	.	12-hLO 8HQ R1=3µM
COc1ccc(-c2noc(-c3ccc(Br)o3)n2)cc1OC	-	-[11.4 µM]	-	-	-	-[12.7 µM]	.	.	.
Cc1ccc(OCc2n[nH]c(=S)n2-c2ccc(Br)cc2)cc1	-	-[2.29 µM]	-	-	-	-[0.501 µM]	.	.	.
COc1cccc(CNc2ccccn2)c1O	-	-[2.29 µM]	-	-	-	-[0.501 µM]	.	.	.
CN1CCN(C(=O)c2cccc(-c3cc(O)c4ncccc4c3)c2)CC1	12.6µM	31.6µM	.	50.1µM	-	-[12.7 µM]	15.8µM	15.8µM	-
Cc1cccc(NC(=O)CSc2nc3c(oc4ccccc43)c(=O)n2C(C)C)c1	-	.	.	-	-	-	.	.	.
O=C(CSc1ccc(-c2ccccn2)nn1)NCc1ccccc1	17.8µM	.	-	?	-	-	.	.	.	ME-1 prolif=-
Oc1ccc(CNc2cccc(C(F)(F)F)c2)c2cccnc12	22.4µM	12.6µM	.	.	.	1.41µM	7.94µM	7.94µM	-
CCOC(=O)c1sc(NC(=O)CCN2CCN(CC)CC2)c(C(=O)OCC)c1C	-	-	-	-	-	-	.	.	.
COc1cccc(CNCCSc2nnnn2C)c1OCc1ccc(F)cc1	-	.	.	-	-	-	.	.	.
CC(=O)NC(c1ccco1)c1cc(Cl)c2ccc(N(C)C)nc2c1O (stereo not drawn)	50.1µM	-	.	.	.	?	20.4µM	.	.	12-hLO 8HQ R1=-
CCOC(=O)c1ccc(CNC(=O)C2CCC(=O)N(CCc3ccccc3)C2)o1 (stereo not drawn)	-	.	-	-	-	-	.	.	.
CCC(=O)NC(c1cc(Cl)c2cccnc2c1O)c1cccn1C (stereo not drawn)	.	.	.	?	.	.	-	.	.	12-hLO 8HQ R1=3.8µM
CN1CCN(c2cc(-c3cc(O)c4ncccc4c3)ccn2)CC1	7.94µM	28.2µM	.	25.1µM	-	-[12.7 µM]	15.8µM	15.8µM	-
O=[N+]([O-])c1ccccc1NCc1ccc(O)c2ncccc12	.	.	.	?	.	.	4.47µM	10.2µM	-	JMJD2E MALDI inh=12.2
O=C(Cn1cc(SCc2ccc(C(F)(F)F)cc2)c2ccccc21)N1CCCC1	-	.	.	-	-	-	.	.	.
Cc1ccc(CNC(=O)c2cc(C)nc3c2c(C)nn3-c2ccc(C)cc2)cc1	-	.	.	-	-	-	.	.	.
CC(=O)NC(c1ccco1)c1cc(Br)c2cccnc2c1O (stereo not drawn)	28.2µM	?	.	.	.	-[12.7 µM]	28.9µM	.	.	12-hLO 8HQ R1=2µM
COc1ccc(Nc2ncccc2C(=O)NCc2ccccc2)cc1	?	.	-	?	-	-[12.7 µM]	.	.	.
O=C(N/N=C/c1cc2c(cc1Br)OCO2)c1ccccn1	-	-	-	-	-	-	.	.	.
Oc1c(CNc2ccccc2)cc(COCc2ccccc2)c2cccnc12	50.1µM	?	.	-	-	-[12.7 µM]	11.5µM	7.94µM	-
CC(=O)NCCNc1ncnc2ccc(-c3ccc(C(=O)N(C)C)cc3)cc12	.	.	-	.	.	.	.	.	.
Cc1nc2cccnc2n1-c1cccc(C(=O)NCc2ccc(OC(C)C)cc2)c1	-	.	.	-	-	-	.	.	.
CCC(=O)NC(c1ccco1)c1cc(Cl)c2cccnc2c1OC (stereo not drawn)	-	-	.	-	-	-[12.7 µM]	32.4µM	.	.	12-hLO 8HQ R1=-
Oc1ccc(CNc2cccnc2)c2cccnc12	.	.	.	22.4µM	.	.	6.46µM	12.9µM	-	JMJD2E MALDI inh=26.3
Fc1ccccc1Cc1cn2cc(-c3ccc(Cl)cc3)nc2s1	-	.	.	-	-	-	.	.	.
Oc1cc(-c2cccnc2)cc2cccnc12	3.16µM	7.94µM	.	25.1µM	-	-[12.7 µM]	5.62µM	5.62µM	-

Screening data: PubChem, National Center for Advancing Translational Sciences (NCATS)
